Compound activity: PubChem, National Center for Advancing Translational Sciences (NCATS)
TDP1 cell noCPT: qHTS for Inhibitors of human tyrosyl-DNA phosphodiesterase 1 (TDP1): qHTS in cells in absence of CPT | DT40 Tdp1-/- hTDP1 cells, no CPT, ATP luminescence, 48 h | Potency, µM (doses to about 46.2 µM), for inactives: at the highest dose activity change, negative = growth inhibition, hits mostly inhibitors | actives 15% (n = 420,000) | AID 686978, 2013; note: % is set by controls: 0 for no effect and ±100 for the full control effect; nearly all actives have a fitted effect of over 55% in size
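Chicken DT40 Tdp1-/- cells stably complemented with human TDP1 were seeded at 400 cells/well with DMSO in place of 20 nM camptothecin. After compound pinning, cells grew at least 48 hr at 37 °C; viability read by CellTiter-Glo luminescence.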
TDP1 inh: inhibitors of human tyrosyl-DNA phosphodiesterase TDP1 | Q9NUW8 | recombinant TDP1, AlphaScreen DNA substrate cleavage | Potency, µM (top dose mostly 130 µM), inactives show at the top dose activity change, negative = inhibition, usual class: inhibitors | actives 0.28% (n = 350,000) | AID 485290; note: % is set by controls: 0 for no effect and ±100 for the full control effect; nearly all actives have a fitted effect of over 40% in size
Target sequence (Q9NUW8 whole entry, looked up): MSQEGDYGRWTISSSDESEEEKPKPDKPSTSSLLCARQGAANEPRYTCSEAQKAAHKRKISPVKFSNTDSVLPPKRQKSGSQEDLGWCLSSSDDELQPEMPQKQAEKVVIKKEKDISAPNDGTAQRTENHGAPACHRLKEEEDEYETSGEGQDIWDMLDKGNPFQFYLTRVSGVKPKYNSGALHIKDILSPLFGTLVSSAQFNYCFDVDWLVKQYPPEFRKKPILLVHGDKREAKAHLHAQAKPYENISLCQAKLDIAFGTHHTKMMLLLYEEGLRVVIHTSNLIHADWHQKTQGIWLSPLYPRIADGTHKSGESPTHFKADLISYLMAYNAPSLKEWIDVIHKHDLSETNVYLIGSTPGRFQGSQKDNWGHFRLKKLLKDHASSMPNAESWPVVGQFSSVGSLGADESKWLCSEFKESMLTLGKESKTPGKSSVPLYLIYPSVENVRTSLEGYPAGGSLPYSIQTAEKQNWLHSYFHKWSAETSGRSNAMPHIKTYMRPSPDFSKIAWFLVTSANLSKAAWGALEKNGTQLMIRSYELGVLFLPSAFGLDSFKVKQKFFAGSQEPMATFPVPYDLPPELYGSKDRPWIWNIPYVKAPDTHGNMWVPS
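Here, a 5' biotin and 3' phosphotyrosine-FITC DNA oligonucleotide reports Tdp1 activity: intact substrate bridges AlphaScreen beads, while cleavage leaves a 3' phosphate and drops signal. All incubations at room temperature.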
ClpP mod: qHTS Assay for Activators of ClpP. ATP-dependent Clp protease proteolytic subunit (Bacillus subtilis (strain 168)), P80244. purified B. subtilis ClpP, FRET peptide cleavage, 20 min. Potency, µM (highest dose often 57.5 µM), without a hit: at the top dose activity change, negative = active. actives 1.9% (n = 340,000). AID 651965, 2013; active = well fitted falling curve with a large enough effect; inconclusive = small, poorly fitted or top-dose-only effect; inactive = no such curve, though single readings can be large or run the other way; note: the source files actives as falling curves though it sought activators and does not explain the sign; nearly all actives have a fitted effect of over 65% in size
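Purified B. subtilis ClpP, 10 microg/mL final in Tris/HCl pH8 with KCl, BSA, glycerol and Tween-20, cleaved an Abz/nitrotyrosine-quenched decapeptide. Fluorescence (ex 320, em 430) was read at 0 and 20 min at room temperature. Delta was normalized to 5.8 microM ADEP and DMSO/no-enzyme controls.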
TDP1 cell CPT: growth inhibition of DT40 Tdp1-/-;hTDP1 cells with camptothecin (screen for TDP1 inhibitors); actives 12% (n = 420,000); chicken DT40 Tdp1-/-;hTDP1 cells + 20 nM CPT, ATP luminescence, 48 h; Potency, µM (titrated, usually from 46.2 µM), inactives show at the top dose activity change, negative = growth inhibition, most hits filed as inhibitors; note: % is set by controls: 0 for no effect and ±100 for the full control effect; nearly all actives have a fitted effect of over 55% in size
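Chicken DT40 Tdp1-/- cells complemented with human TDP1, 400 cells/well, exposed to compounds plus 20 nM camptothecin for at least 48 h at 37 C; viability read as ATP content by CellTiter-Glo luminescence.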
Starred values were filed as active, the others as inactive; u = inconclusive; x = no result shown; [ ] = dose if it differs, or a comment. A selection: hits, their analogues and other compounds. The true share with any hit is near 17%. Unless noted, calls come from the whole dose curve; as a rule, active = well fitted curve in the direction sought with a large enough effect; inconclusive = small, poorly fitted or top-dose-only effect, or another doubt; inactive = no such curve, though single readings can be large; an effect the other way counts as inactive or inconclusive. Potency is the fitted concentration of half-maximal effect.

SMILES	TDP1 cell noCPT	TDP1 inh	ClpP mod	TDP1 cell CPT
C#CCN(C[C@H]1[C@H](OC(=O)NCc2ccccc2)[C@H](OC(=O)NCc2ccccc2)C[C@@H](C(=O)OC)[C@H]1C(=O)OC)S(=O)(=O)c1ccc(C)cc1	-104.9%	x	2.4%	-106.8%
COC(=O)c1cc(-c2c(-c3cc(OC)c(OC)c(OC)c3)noc2C)cc([N+](=O)[O-])c1	16.4µM*	x	-2.0%	16.4µM*
CCc1ccc(C(=O)c2cn(Cc3ccccc3)c3cc(OC)c(OC)cc3c2=O)cc1	16.4µM*	8.1%	-4.2%	16.4µM*
Cc1ccc(-c2nnc(N3CCCCC3)c3ccccc23)cc1S(=O)(=O)NCC1CCCO1 (centres undefined)	20.6µM*	4.7%	-0.4%	18.4µM*
Cc1ccc(N/C(N)=N/c2nc(C)cc(C)n2)cc1	20.6µM*	2.6%	-1.2%	14.6µM*
COc1ccc2c(c1)[C@H]1[C@H](CO2)[C@H](c2ccccc2)[C@]2(C)C(=O)Nc3ccc(F)cc3C(=O)N12	u	3.1%	-10.0%	u
c1ccc2c(-c3[nH]ncc3CNCCCn3ncc4ccccc43)cccc2c1	11.6µM*	3.0%	x	18.4µM*
CC1(C(=O)NCc2ccccc2)CN(S(C)(=O)=O)CC(=O)N1CCc1c[nH]c2ccccc12 (centres undefined)	7.3%	x	0.4%	13µM*
Cc1ccc(CNS(=O)(=O)c2c(C(=O)N3CCC(C)CC3)c(C)n(C)c2C)cc1	-29.3%	3.8%	-1.6%	-15.5%
Cc1ccc(CN2C(=O)C3(c4ccccc42)N(c2ccc(C)c(Cl)c2)C(=O)CS3(=O)=O)cc1 (centres undefined)	u	1.8%	-1.2%	u
CCCCNC(=O)c1cccc2c(=O)c(C)c(-c3ccccc3)oc12	u	2.7%	28.2µM*	u
Cc1cc(N2CCN(C(=O)c3ccco3)CC2)nc(-c2ccccc2)n1	18.4µM*	1.9%	-2.0%	u
O=C(COc1ccccc1)Nc1nnc(-c2ccc(Cl)cc2)o1	u	2.3%	-17.2%	u
CC(CCN1C(Nc2ccccc2)=NC[C@@H]1Cc1ccccc1)c1ccccc1 (some centres undefined)	18.4µM*	x	-0.6%	u
Cc1nn(-c2ccccc2)c(N2CCCC2)c1/C=N/NC(=S)Nc1ccccc1F	u	-2.7%	8.5%	13µM*
CCOc1ccc(CN(C)C(=O)CCN2C(=O)c3ccccc3C2=O)cc1OC	-5.8%	0.0%	x	10.4%
CO/N=C/c1ccc(N2CCN(C(=O)c3cccc(C(F)(F)F)c3)CC2)c([N+](=O)[O-])c1	20.6µM*	11.6%	0.5%	14.6µM*
CC1(C(=O)Nc2ccc(Cl)c(Cl)c2)CCN1C(=O)CC(c1ccccc1)c1ccccc1 (centres undefined)	23.1µM*	x	-3.2%	18.4µM*
CC(C)(C)c1csc(NC(=O)CCS(=O)(=O)c2ccc(F)cc2)n1	8.2µM*	x	0.6%	8.2µM*
CCCCCN(C(=O)CCC(=O)OCC(=O)N1CCCCC1CC)c1c(N)n(CCCC)c(=O)[nH]c1=O (centres undefined)	-13.0%	x	0.1%	-6.2%
Oc1cc2c(cc1C(c1ccc(Cl)c(Cl)c1)N1CCCC1)OCO2 (centres undefined)	23.1µM*	-5.5%	x	u
CCCN(CC(=O)Nc1ccccc1C)C(=O)/C=C/c1ccc(OC)c(OC)c1	-17.2%	x	4.5%	-28.7%
O=C(NC(=S)NCCc1ccccc1)C1CCCCC1	-23.8%	2.8%	-3.8%	3.1%
CCSC1=NC(C)(C)C=C(C)N1	-3.4%	-2.8%	-2.2%	-2.8%
CCc1nnc(NC(=O)CSc2nccn2-c2cccc(C)c2C)s1	8.2µM*	-1.2%	-0.8%	16.4µM*
SMILES	TDP1 cell noCPT	TDP1 inh	ClpP mod	TDP1 cell CPT
COc1ccc(CNC(=O)c2nn(C)c3c2CSc2ccccc2-3)cc1	u	8.6%	-1.5%	u
COc1ccccc1CNC(=O)c1ccc(N2Cc3cccc(OC)c3Oc3ncccc32)s1	11.6µM*	5.3%	-25.6%	14.6µM*
CC(=O)c1c(C)[nH]c(C(=O)OCC(=O)c2ccc(C)s2)c1C	18.4µM*	0.9%	-2.3%	23.1µM*
CCC1CC=CC2C1C(=O)N(Cc1ccccc1)C2c1cccc([N+](=O)[O-])c1 (centres undefined)	x	9.7%	x	x
O=C1c2[nH]nc(-c3ccccc3)c2C(c2ccccc2)N1c1cccc(C(F)(F)F)c1 (centres undefined)	16.4µM*	1.3%[12.3 µM]	-19.3%	11.6µM*
Cc1ccc(S(=O)(=O)C[C@@H]2OC[C@H](C)N2S(=O)(=O)c2ccc(C)cc2)cc1	u	x	-0.7%	u
